HP1b binding inh – HP1-beta chromodomain-methylated histone interaction inhibition | Potency, µM (doses to about 114 µM), usual class: inhibitors | 390,000 tested, 0.56% active | AlphaScreen HP1-beta / biotin-H3K9me3 peptide binding | P83916 | AID 540317; note: nearly all actives have a fitted effect of over 70% in size
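AlphaScreen: HP1-beta (50 nM) preformed 30 min with biotin-H3(1-18)K9me3 peptide (50 nM) in PBS pH 7.4, 0.01% Tween-20. Compound added for 30 min at RT, then streptavidin donor/nickel chelate acceptor beads (10 ug/mL) for 30 min.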
BAZ2B inh – inhibitors of human BAZ2B bromodomain. Potency, µM (series often up to 114 µM), usual class: inhibitors. AlphaScreen BAZ2B-H3K14Ac peptide displacement. Q9UIF8. 360,000 tested, 4.4% active; note: nearly all actives have a fitted effect of over 60% in size
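BAZ2B 50 nM plus b-H3(5-23)K14Ac 50 nM, PBS pH 7.4/0.01% Tween-20, 30 min RT; compound added (max 110 uM), 30 min RT; streptavidin donor/Ni-chelate acceptor beads 10 ug/mL final, 20 min dark; AlphaScreen read.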
Sfp PPTase inh – Sfp phosphopantetheinyl transferase inhibition | 310,000 tested, 3.5% active | Biochemical Sfp PPTase activity, qHTS | Q9F4F7 | Potency, µM, hits mostly inhibitors | AID 1490;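 note: the enzyme is Sfp with the accession as filed and its product quenches rhodamine fluorescence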
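Step 1, compound plus 15 nM Sfp-PPTase, 15 min, room temperature. Step 2, add rhodamine-CoA (5 uM) and BHQ-2-YbbR (12.5 uM). Step 3, read 525/598 nm fluorescence at 0 and 30 min.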
JMJD2A Tudor – inhibitors of human JMJD2A Tudor domain. O75164. AlphaScreen JMJD2A-Tudor / H3K4me3 peptide binding. Potency, µM (highest dose often 114 µM), most hits filed as inhibitors. 390,000 tested, 4.4% active; note: nearly all actives have a fitted effect of over 50% in size
G9a inh – inhibitors of human histone lysine methyltransferase G9a. Q96KQ7. G9a H3K9 monomethylation, AlphaScreen, 2 h. Potency, µM (series often up to 102 µM), actives largely listed as inhibitors. 350,000 tested, 8.8% active; note: nearly all actives have a fitted effect of over 75% in size
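G9a (20 nM) was preincubated 15 min with compound, then reacted 2 h at room temperature with 500 nM biotin-H3K9 peptide and 20 µM SAM. Monomethyl-H3K9 detected by AlphaScreen using anti-H3K9me1 antibody.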
Numbers stand for hits; . = inactive; ? = inconclusive; / = no result shown; ! = a repeat was not active; [ ] = another dose, or the depositor's remark. Sampled rows, rich in hits. Any-hit rate of the full collection: about 12%. Calls come from the whole dose curve; as a rule, active = well fitted curve in the direction sought with a large enough effect; inconclusive = small, poorly fitted or top-dose-only effect, or another doubt; inactive = no such curve, though single readings can be large; an effect the other way counts as inactive or inconclusive.

SMILES	HP1b binding inh	BAZ2B inh	Sfp PPTase inh	JMJD2A Tudor	G9a inh
O=C(Cn1c(=O)sc2ccccc21)Nc1ccc(S(=O)(=O)N2CCCC2)cc1	.	.	.	.	.
Nc1[nH]n(-c2ccccc2)c(=O)c1N=Nc1ccccc1	?	7.9µM	.	13µM	4.5µM
O=C(N/N=C\C=C\c1ccco1)c1cncc(Br)c1	.	.	40µM	.	?
COc1ccc(NC(C)=O)cc1NC(C)C(=O)Nc1ccc(F)c(F)c1F (stereo not drawn)	.	.	.	.	50µM
O=C(O)c1ccc(S(=O)(=O)N(Cc2ccc(F)cc2)C2CCCCC2)cc1	.	.	.	.	?
NNC(=S)Nc1cccc(-c2n[nH]c(=S)o2)c1	.	.	79µM	?	3.2µM
COc1ccccc1-c1noc(CCC(=O)Nc2ccccc2Cl)n1	.	.	10µM	.	2.8µM
O=c1c2ccccc2nnn1CSc1nnc(-c2cccnc2)n1-c1ccccc1F	.	.	.	.	50µM
Cc1ccc(NC2CC(=O)N(Cc3ccccc3)C2=O)cc1 (stereo not drawn)	.	.	.	.	.[2.33 µM]
O=c1[nH]cnc2sc3c(c12)CN(Cc1ccccc1)CC3	.	.	.	.	25.1µM
COc1cc(/C=C/C(=O)NC(=O)c2ccccc2O)ccc1O	.	.	.	.	.
O=C(COc1ccc2ccccc2c1)NN1C(=O)c2ccccc2C1=O	.	.	.	89.1µM	.
COc1ccc(-c2nc(SCC(=O)Nc3c(C)cc(C)cc3C)n[nH]2)cc1	.	.	/	.	.
O=C1c2ccccc2C(=O)N1CCCC(=O)N1CCCc2ccccc21	.	.	.	.	.
OC1CCN(C(=S)Nc2ccc(Nc3ccccc3)cc2)CC1	.	?	18µM	.	?
Cc1cc(N(CCO)CCO)ccc1N=Nc1cc(F)ccc1F	?	22µM	.	22µM	14µM
CCOc1ccccc1CN1CCCC(C(=O)c2ccc(OC)c(OC)c2)C1 (stereo not drawn)	.	.	.	.	.
CCOc1ccc(NS(=O)(=O)c2ccc(NC(=O)c3ccccn3)cc2)cc1	.	.	/	.	.[12.7 µM]
COc1ccccc1C(=O)OCC#CCSc1nnc(-c2cccc3ccccc23)o1	.	.	/	.	.[12.7 µM]
O=C(O)CCN1C(=O)/C(=C\c2cccc(Oc3ccccc3)c2)SC1=S	?	50µM	.	?	50µM
Cc1cccc2sc(NC(=O)CCn3cccc3)nc12	?	/	.	.	50µM
COC(=O)c1cnn2c1C(=O)N(Cc1cccs1)CC2	.	.	.	.	.
CCOC(=O)N1CCC(NC(=O)C2CCN(C(=O)N3CC(C)Oc4ccc(C)cc43)CC2)CC1 (stereo not drawn)	.	.	.	.	.
Cc1coc2c(C)c3oc(=O)c(CCC(=O)NCCc4ccccc4)c(C)c3cc12	.	.	/	.	.
O=C(CCn1c(=O)c2sccc2n(Cc2ccc(F)cc2Cl)c1=O)NCc1ccc2c(c1)OCO2	.	.	/	.	.
SMILES	HP1b binding inh	BAZ2B inh	Sfp PPTase inh	JMJD2A Tudor	G9a inh
COc1ccc(OC)c(C2/C(=C(/O)c3cnn(-c4ccccc4)c3C)C(=O)C(=O)N2CCN(C)C)c1 (stereo not drawn)	.	50µM	.	.	?
CCOC(=O)c1cc(OC(=O)c2cccc(F)c2)n(-c2ccccc2)n1	.	?	/	?	.
COc1cc2ccc(=O)oc2c(O)c1O	.	/	40µM!	6.3µM	/
Cc1cc(C)nc(NNC2=CC(=[N+]3CCCC3)CCC2)n1	?	.	.	3.2µM	?
COc1cc(C(=S)N2CCOCC2)ccc1OS(=O)(=O)c1ccccc1[N+](=O)[O-]	?	.	.	?	13µM
COc1cc(CNc2ccc(N3CCN(C(C)=O)CC3)cc2)ccc1OCc1ccccc1	44.7µM	39.8µM	.	44.7µM	28.2µM
CC(C)CCNC(=O)c1ccc(Cn2c(SCC(N)=O)nc3ccccc3c2=O)cc1	.	.	/	.	.
CN(CCc1ccccn1)S(=O)(=O)c1ccc(F)cc1	28µM	45µM	.	5.6µM	7.1µM
Cn1c(=O)c2c(SCC(=O)NCc3ccco3)nc(-c3ccccc3Cl)nc2n(C)c1=O	.	.	.	.	.
O=C(N/N=C/c1cc(Br)c(O)c(Br)c1O)c1ccc2c(c1)OCCO2	.	44.7µM	?	39.8µM	?
O=C(O)c1cc(-c2ccccc2)n[nH]1	.	.	.	.	.
